Results reported in the supplement of paper PMC11732987, “Enantioselective OTUD7B fragment discovery through chemoproteomics screening and high-throughput optimisation” (Communications Chemistry, 2025).

Columns and labels:
Assay in all cases: log2 ratio of Biotin-Ahx-Ub-VS probe labelling (fragment/DMSO); higher = less target engagement (more negative = stronger competition), active = hit call of the paper (q ≤ 0.05, log2 ratio ≤ -1)
Details in all cases: compound concentration: 200 uM; treatment time: 3 h
OTUD6B = biological target: T1, OTUD6B (UniProt Q8N6M0)
T1 sequence (whole entry): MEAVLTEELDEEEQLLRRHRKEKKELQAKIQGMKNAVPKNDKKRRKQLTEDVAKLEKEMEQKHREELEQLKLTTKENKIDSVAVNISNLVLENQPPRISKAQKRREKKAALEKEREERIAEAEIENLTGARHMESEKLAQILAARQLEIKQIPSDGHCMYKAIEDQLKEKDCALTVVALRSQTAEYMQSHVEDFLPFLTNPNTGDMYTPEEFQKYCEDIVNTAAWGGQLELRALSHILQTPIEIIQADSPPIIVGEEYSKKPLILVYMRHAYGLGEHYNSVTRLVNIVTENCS
Summary of the method: (§1)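 Fragment (200 µM) or vehicle was incubated for 3 h with triplicate HEK293T lysate samples of 495 µg, which were then treated with Biotin-Ahx-Ub-VS at 0.5 µM final for 1 h. Labelled DUBs were enriched on NeutrAvidin, digested with LysC and trypsin, and analysed by diaPASEF LC-MS/MS. Values are average log2 fragment/vehicle ratios from an unpaired t-test on global-median-normalised Spectronaut label-free quantities, using proteins with ≥2 unique peptides.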

OTUD7B = biological target: T2, OTUD7B (UniProt Q6GQQ9)
T2 sequence (whole entry): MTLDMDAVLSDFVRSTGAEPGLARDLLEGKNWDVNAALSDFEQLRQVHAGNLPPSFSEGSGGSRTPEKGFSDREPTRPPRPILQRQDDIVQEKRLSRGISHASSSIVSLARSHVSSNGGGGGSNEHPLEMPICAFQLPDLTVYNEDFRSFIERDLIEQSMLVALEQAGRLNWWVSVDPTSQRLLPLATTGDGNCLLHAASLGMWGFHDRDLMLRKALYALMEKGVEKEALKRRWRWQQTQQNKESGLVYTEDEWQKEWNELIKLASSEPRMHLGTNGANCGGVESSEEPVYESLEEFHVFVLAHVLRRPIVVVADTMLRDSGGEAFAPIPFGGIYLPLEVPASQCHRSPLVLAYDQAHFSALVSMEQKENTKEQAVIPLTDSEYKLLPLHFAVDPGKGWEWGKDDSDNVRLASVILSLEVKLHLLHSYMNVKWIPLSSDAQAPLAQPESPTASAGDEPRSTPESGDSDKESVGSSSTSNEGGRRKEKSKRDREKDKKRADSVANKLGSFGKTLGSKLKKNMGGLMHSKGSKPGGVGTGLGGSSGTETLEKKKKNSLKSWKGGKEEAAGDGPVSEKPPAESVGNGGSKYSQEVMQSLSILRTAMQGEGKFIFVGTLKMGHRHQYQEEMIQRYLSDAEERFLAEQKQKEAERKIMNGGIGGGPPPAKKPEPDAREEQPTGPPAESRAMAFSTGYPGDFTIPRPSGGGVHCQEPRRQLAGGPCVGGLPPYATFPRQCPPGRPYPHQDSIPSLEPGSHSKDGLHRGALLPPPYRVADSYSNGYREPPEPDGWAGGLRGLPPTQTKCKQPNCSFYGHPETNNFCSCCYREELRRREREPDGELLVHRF
Summary of the method: as §1

PRPF8 = PRPF8 (UniProt Q6P2Q9)
Summary of the method: as §1

PSMD7 = biological target: T3, PSMD7 (UniProt P51665)
T3 sequence (whole entry): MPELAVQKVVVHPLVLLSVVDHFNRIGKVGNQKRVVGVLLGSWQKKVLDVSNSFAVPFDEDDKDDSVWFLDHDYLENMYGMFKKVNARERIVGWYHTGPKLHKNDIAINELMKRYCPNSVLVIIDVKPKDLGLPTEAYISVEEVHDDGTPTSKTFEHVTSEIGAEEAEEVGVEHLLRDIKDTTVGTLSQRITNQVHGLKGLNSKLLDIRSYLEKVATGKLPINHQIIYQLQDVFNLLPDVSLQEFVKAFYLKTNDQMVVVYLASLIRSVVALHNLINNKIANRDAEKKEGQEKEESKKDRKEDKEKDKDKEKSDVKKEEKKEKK
Summary of the method: as §1

UCHL1 = UCHL1 (UniProt P09936)
UCHL1, sequence (P09936 whole entry, looked up): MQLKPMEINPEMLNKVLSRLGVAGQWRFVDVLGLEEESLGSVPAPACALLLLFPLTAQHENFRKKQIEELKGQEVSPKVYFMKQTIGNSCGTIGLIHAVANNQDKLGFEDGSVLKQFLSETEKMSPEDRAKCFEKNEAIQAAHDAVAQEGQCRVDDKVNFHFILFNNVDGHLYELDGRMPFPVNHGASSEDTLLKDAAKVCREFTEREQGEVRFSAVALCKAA
Summary of the method: as §1

UCHL3 = biological target: T4, UCHL3 (UniProt P15374)
T4 sequence (whole entry): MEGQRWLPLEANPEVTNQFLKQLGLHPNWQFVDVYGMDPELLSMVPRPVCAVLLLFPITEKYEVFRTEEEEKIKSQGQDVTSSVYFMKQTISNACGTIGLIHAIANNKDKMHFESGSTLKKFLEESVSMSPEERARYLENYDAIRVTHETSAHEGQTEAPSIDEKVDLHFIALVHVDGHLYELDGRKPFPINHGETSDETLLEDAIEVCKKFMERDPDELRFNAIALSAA
Summary of the method: as §1

UCHL5 = biological target: T5, UCHL5 (UniProt Q9Y5K5)
T5 sequence (whole entry): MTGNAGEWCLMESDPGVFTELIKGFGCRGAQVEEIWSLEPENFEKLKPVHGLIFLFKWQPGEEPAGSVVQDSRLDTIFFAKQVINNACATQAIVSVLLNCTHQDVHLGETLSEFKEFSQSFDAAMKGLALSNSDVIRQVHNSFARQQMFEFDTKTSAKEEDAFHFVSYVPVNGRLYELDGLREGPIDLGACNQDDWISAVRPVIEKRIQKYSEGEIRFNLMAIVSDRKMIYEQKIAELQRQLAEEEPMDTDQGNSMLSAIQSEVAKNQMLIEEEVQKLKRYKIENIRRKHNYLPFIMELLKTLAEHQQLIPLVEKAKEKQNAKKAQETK
Summary of the method: as §1

USP10 = USP10 (UniProt Q14694)
USP10, sequence (Q14694 whole entry): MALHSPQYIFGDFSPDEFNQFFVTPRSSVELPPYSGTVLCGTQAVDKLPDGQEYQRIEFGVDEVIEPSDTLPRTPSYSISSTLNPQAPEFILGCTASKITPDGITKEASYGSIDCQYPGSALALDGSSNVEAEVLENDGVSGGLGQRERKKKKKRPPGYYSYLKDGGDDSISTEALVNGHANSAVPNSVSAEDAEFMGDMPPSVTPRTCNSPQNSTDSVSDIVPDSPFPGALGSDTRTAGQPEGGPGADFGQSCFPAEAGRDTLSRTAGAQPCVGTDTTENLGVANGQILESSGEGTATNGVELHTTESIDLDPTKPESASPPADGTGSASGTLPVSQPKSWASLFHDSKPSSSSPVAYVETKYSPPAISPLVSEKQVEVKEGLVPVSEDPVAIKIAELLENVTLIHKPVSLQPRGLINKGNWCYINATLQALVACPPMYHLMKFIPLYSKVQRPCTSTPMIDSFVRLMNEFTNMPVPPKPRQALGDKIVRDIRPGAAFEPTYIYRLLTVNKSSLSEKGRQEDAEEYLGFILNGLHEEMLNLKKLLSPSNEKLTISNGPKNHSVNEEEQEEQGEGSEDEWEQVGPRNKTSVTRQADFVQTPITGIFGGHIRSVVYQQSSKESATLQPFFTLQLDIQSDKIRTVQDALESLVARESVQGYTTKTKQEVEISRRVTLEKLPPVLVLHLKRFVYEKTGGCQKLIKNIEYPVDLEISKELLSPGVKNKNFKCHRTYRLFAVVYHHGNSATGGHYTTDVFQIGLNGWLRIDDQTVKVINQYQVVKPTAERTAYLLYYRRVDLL
Summary of the method: as §1

USP15 = biological target: T6, USP15 (UniProt Q9Y4E8)
T6 sequence (whole entry): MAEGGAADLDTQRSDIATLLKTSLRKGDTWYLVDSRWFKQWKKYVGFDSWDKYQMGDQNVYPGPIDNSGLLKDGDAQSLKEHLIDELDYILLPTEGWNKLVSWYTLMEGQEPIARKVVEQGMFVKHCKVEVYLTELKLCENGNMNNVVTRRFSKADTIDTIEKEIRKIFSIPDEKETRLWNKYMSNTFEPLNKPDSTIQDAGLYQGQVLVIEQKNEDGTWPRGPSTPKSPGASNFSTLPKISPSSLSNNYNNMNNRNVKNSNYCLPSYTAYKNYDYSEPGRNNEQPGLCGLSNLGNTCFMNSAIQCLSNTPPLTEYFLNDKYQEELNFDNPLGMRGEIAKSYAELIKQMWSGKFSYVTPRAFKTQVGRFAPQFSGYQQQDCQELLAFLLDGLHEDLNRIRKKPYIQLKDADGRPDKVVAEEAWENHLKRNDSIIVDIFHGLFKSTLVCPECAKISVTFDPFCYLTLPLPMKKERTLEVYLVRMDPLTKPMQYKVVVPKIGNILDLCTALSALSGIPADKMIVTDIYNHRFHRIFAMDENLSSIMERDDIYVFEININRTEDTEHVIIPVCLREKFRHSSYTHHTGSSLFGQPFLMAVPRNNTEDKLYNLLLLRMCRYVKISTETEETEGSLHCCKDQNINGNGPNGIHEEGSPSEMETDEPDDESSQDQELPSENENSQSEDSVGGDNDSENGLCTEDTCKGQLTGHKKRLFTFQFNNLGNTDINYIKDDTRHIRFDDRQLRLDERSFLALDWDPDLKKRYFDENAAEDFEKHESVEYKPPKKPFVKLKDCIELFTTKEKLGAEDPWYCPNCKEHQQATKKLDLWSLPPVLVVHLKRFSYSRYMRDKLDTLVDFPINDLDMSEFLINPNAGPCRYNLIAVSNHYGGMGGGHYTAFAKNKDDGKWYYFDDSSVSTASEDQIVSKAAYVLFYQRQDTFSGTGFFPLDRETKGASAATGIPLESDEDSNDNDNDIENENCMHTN
Summary of the method: as §1

USP16 = USP16 (UniProt Q9Y5T5)
USP16, sequence (Q9Y5T5 whole entry, looked up): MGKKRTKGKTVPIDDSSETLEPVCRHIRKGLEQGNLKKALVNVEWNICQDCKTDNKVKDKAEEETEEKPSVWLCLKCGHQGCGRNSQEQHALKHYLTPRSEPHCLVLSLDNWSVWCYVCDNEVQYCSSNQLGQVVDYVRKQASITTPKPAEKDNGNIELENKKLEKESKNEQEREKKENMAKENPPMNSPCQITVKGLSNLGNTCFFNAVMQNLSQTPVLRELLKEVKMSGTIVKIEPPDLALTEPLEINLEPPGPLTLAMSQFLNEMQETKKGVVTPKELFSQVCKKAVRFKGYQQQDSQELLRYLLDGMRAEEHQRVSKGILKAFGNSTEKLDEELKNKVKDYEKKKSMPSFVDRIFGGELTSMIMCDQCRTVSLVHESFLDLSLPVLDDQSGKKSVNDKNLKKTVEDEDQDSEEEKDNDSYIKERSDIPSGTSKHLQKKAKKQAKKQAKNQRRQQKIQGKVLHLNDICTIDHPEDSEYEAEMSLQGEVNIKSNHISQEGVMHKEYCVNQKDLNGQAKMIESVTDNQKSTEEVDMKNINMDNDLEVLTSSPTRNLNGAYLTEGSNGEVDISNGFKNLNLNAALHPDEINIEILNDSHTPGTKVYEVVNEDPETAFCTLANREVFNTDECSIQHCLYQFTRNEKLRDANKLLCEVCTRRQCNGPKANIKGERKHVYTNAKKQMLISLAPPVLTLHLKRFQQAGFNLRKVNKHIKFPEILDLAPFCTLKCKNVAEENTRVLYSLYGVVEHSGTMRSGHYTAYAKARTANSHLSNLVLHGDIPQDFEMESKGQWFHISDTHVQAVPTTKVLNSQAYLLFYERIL
Summary of the method: as §1

Measured: log2 ratio of Biotin-Ahx-Ub-VS probe labelling

O=C(CCl)NC1(c2ccc3c(c2)OCCO3)CCCC1
inactive: OTUD6B -0.0936 | OTUD7B -0.638 | PRPF8 -0.154 | PSMD7 -0.208 | UCHL3 -0.106 | UCHL5 -0.537 | USP10 -0.203 | USP15 -0.213 | USP16 -0.316
active: UCHL1 -1.32
